# Bioassay records deposited in PubChem BioAssay by Broad Institute.
# RAD54 branch – RAD54 (human) branch migration inhibition; RAD54 Holliday junction branch migration, FAM/BHQ fluorescence; inhibition, % at 10.4 µM; Q92698; AID 602329; 360,000 tested, 0.14% active;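 active = mean normalized replicate activity at least 40 and at least half of replicates scoring 40 or more; inconclusive = only one of the two criteria met; inactive = mean below 40 and under half of replicates reaching 40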;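 also: 0% = median of neutral control wells and 100% = median of positive control wells; inhibitors cause a drop in the FAM fluorescence signal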
# NSD2 HMT inh – inhibitors of human histone methyltransferase NSD2. O96028. NSD2 peptide methylation, AlphaScreen, 120 min. inhibition, % at 12.5 µM. 310,000 tested, 0.54% active. AID 743445; in the data active = inhibition above about 50%
# N-glyco inh – N-linked glycosylation inhibition | D54 ERlucT glycosylation luciferase reporter, 24 h; percent of 100 nM tunicamycin response | reporter increase, % at 12.5 µM | 360,000 tested, 0.23% active;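 active = mean luciferase reporter signal, scaled so untreated is 0 and the glycosylation-blocking control 100, at or above a set limit in every replicate; inconclusive = mean reaches the limit but not every replicate does; inactive = mean below the limit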;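 also: luciferase carries N-glycosylation sites so blocking glycosylation raises the light; 0% = median of neutral control wells and 100% = median of 100 nM tunicamycin wells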
# RAD52 inh – inhibitors of human RAD52 DNA annealing | P43351 | recombinant RAD52 DNA annealing, FRET fluorescence | inhibition, % at 18.7 µM | 360,000 tested, 0.46% active | AID 651710;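 active = every replicate showing at least 50% inhibition; inconclusive = mean inhibition at least 50% but not in every replicate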
# CASP6 VEID inh – blocks human caspase-6 cleavage activity; P55212; purified caspase-6, Z-VEID-R110 cleavage fluorescence; inhibition, % at 12.5 µM; 350,000 tested, 0.53% active; AID 686996;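 active = mean inhibition across replicates at least about 35%, with every replicate also reaching that limit, limit read from the data; inconclusive = only one of the two criteria met; inactive = neither criterion met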;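 also: 0% = median of neutral control wells and 100% = no fluorescence left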
# Rad54 DNA ctr – binds DNA, flagging false Rad54 inhibitor hits | AC50, µM (series often up to 35 µM), for inactives: at the highest dose activity change, negative = DNA binding | 460 tested, 8% active | shares compounds with RAD54 branch | Acridine orange-DNA displacement, fluorescence polarization, 20 min;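 active = signal drop giving an AC50 within twice the top valid tested concentration of each sample, actives reach about 35 µM in these data; inactive = activity opposite to expected, plus the rest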;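 also: polarization loss reports compound binding to salmon sperm DNA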
# DNA binder FP – counter-screen for RAD52 inhibitors: DNA binding compounds | 1,000 tested, 8% active | shares compounds with RAD52 inh | Salmon sperm DNA/acridine orange FP displacement | AC50, µM;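 active = fitted half-maximal concentration for signal loss at or below twice the highest dose tested, in every separate run, actives reach about 64 µM in these data; inconclusive = runs disagree, or flat partial signal loss, or poor fit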
# CASP1 counter – caspase-1 (human) inhibition counter-screen | shares compounds with CASP6 VEID inh | purified caspase-1, Z-YVAD-R110 cleavage fluorescence | activity change, negative = inhibition, % at 35 µM | 100 tested, under 10 active | AID 743289;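 active = compounds lowering fluorescence whose fitted half-maximal concentration is no more than twice their top tested dose; inconclusive = flat fit with 30 to 70% inhibition, or poor fit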
# AlphaScreen art – counter-screen for NSD2 inhibitors: AlphaScreen artifacts; AID 1053174; shares compounds with NSD2 HMT inh; 1,500 tested, 9.4% active; AlphaScreen artifact counterscreen, preloaded methylated H4 peptide; AC35, µM (top dose mostly 10 µM), without a hit: at the highest dose activity change, negative = signal loss; call rule not given here
# Starred values were filed as active, the others as inactive; i = inactive; ? = inconclusive; / = not tested or not shown. Hits are enriched below; roughly 1.2% of the tested compounds scored in any of these assays.
SMILES,RAD54 branch,NSD2 HMT inh,N-glyco inh,RAD52 inh,CASP6 VEID inh,Rad54 DNA ctr,DNA binder FP,others
CCCN(C)C[C@H]1Oc2cc(-c3ccncc3)ccc2S(=O)(=O)N([C@H](C)CO)C[C@H]1C,-4.5,/,/,10.3,0.2,/,/,
OCCN1CCN(CC(O)COc2ccc(C34CC5CC(CC(C5)C3)C4)cc2)CC1 (stereo not given),/,13.4,-7.5,56.8*,-35.9,/,i,
CCN1CCCC1CNC(=O)c1ccc2c(c1)NC(=O)/C(=C\c1ccc(OC)c(OC)c1)S2 (stereo not given),68.9*,31.1,-7.2,72.9*,-67.6,-3.5%,i,
CCn1c(N)nc2c1c(=O)n(C)c(=O)n2C,-10.3,/,3.2,-4.3,-0.2,/,/,
CCN1CCN(c2cc(C)c3cc(NC(=S)N4CCCCC4)ccc3n2)CC1,?,10.0,-2.6,85.4*,-60.0,-11.0%,i,
CN(C)CCCN(C(=O)CCOc1ccccc1)c1nc2ccc(F)cc2s1,65.1*,-3.6,-16.8,89.0*,-25.9,-16.1%,i,
COc1cc(CN2C[C@@H]3N[C@H](C2)C3c2ccc(-c3ccncc3)cc2)cc(OC)c1 (stereo not given in full),/,/,/,11.3,-6.1,/,/,
C[C@H]1CN([C@@H](C)CO)C(=O)c2cc(NC(=O)c3ccncc3)ccc2O[C@H]1CN(C)S(=O)(=O)c1ccccc1,-13.3,/,/,1.0,-0.1,/,/,
Cc1cccn2c(=O)c3cc(C(=O)NC4CCCC4)c(=N)n(CCCN4CCOCC4)c3nc12,76.8*,3.6,3.3,68.0*,2.9,5.4%,i,
CCCC#Cc1cnc2c(c1)C(=O)N([C@@H](C)CO)C[C@H](C)[C@@H](CN(C)S(C)(=O)=O)O2,3.3,/,/,-9.9,-2.6,/,/,
Cn1nc(-c2ccccn2)nc2c(=O)n(C)c(=O)nc1-2,61.2*,/,-22.8,5.6,95.4*,11.8%,/,CASP1 counter=-3.4
N=c1c(C(=O)NCCN2CCOCC2)cc2c(=O)n3ccccc3nc2n1CCc1ccccc1,62.8*,1.8,8.3,57.1*,-6.2,-9.4%,i,
O=C1COc2ccc(S(=O)(=O)CCC(=O)N3CCN(c4ccccc4)CC3)cc2N1,-3.0,-1.4,0.6,2.2,1.5,/,/,
CC1CCCCC1NC(=O)C1Cc2ccccc2CN1S(C)(=O)=O (stereo not given),?,1.0,2.5,/,/,-9.9%,/,
Cc1cccn2c(=O)c3cc(C(=O)NCCN4CCOCC4)c(=N)n(CCN4CCOCC4)c3nc12,51.3*,/,5.3,69.2*,0.1,2.8%,i,
CCN1CCN(C(=S)Nc2ccc3nc(N4CCN(C)CC4)cc(C)c3c2)CC1,56.1*,14.9,-2.2,89.0*,-65.9,-0.2%,i,
COc1ccc(-c2cc3nc(NCCCN(C)C)n(C)c(=O)c3s2)cc1OC,68.6*,3.4,0.6,83.8*,-56.5,-5.7%,i,
COc1ccc(C(CCN2CCOCC2)c2c(OC)cc(OC)c3c(-c4ccccc4)cc(=O)oc23)cc1 (stereo not given),2.9,/,-8.4,50.6*,0.1,/,i,
Cc1ccc(-c2ccc(C3C(C#N)=C(N)Oc4n[nH]c(C)c43)o2)cc1 (stereo not given),-1.7,8.5,12.5,/,/,/,/,
CCS(=O)(=O)C1=NN2C(=N)/C(=C\c3ccc(OS(=O)(=O)c4ccccc4)c(OC)c3)C(=O)N=C2S1,/,21.8,/,/,/,/,/,
COc1cc(-c2cnc3c(NC=O)cc(-c4cccc(C(=O)NCCN(C)C)c4)cn23)cc(OC)c1OC,101.5*,12.2,-1.8,93.2*,-57.8,-2.1%,i,
Cc1ccsc1-c1cc2nc(NCCCN(C)C)n(C)c(=O)c2s1,?,0.5,4.4,58.1*,-34.3,3.2%,i,
O=C(C[C@@H]1C[C@@H]2c3cc(NC(=O)c4ccc5c(c4)OCO5)ccc3O[C@@H]2[C@@H](CO)O1)NCc1cc(F)ccc1F,-7.5,/,/,17.9,8.4,/,/,
CCOC(=O)c1cnc2c(CC)cccc2c1NCCCN1CCOCC1,?,-5.4,1.9,32.1,-3.8,9.9%,/,
CCC(=O)Nc1ccc2c(c1)OC[C@@H](C)N(Cc1nccs1)C[C@@H](C)[C@@H](OC)CN(C)C2=O,-1.9,/,/,4.3,2.4,/,/,
SMILES,RAD54 branch,NSD2 HMT inh,N-glyco inh,RAD52 inh,CASP6 VEID inh,Rad54 DNA ctr,DNA binder FP,others
COc1ccc2c3c(n(C)c2c1)[C@@H](CO)N(C(=O)C1CCOCC1)CC31CCN(Cc2cccc(F)c2)CC1,/,/,/,8.2,2.3,/,/,
CC=Cc1ccc2n(c1=O)C[C@H]1[C@H](CO)[C@@H](C(=O)N3CCN(C)CC3)N(Cc3ccccc3F)[C@@H]21 (mixture of isomers),22.2,/,/,2.6,-2.2,/,/,
CCN(CC)CCNc1nc(SC)nc2sc3c(c12)CCN(C)C3,53.0*,62.1*,-2.1,55.9*,-62.0,5.9%,i,AlphaScreen art=-7.2%
C[C@H](CO)N1C[C@H](C)[C@H](CN(C)S(C)(=O)=O)OCCCC[C@H](C)Oc2ccc(NC(=O)Nc3ccc(C(F)(F)F)cc3)cc2C1=O,-8.3,/,/,2.8,-4.5,/,/,
CCCc1nc2c(=O)n(C)c(=O)nc-2n(C)n1,74.2*,/,-20.3,35.1,96.5*,-16.2%,/,CASP1 counter=-12.0
CN(C)CCCN(C(=O)c1ccco1)c1nc(-c2ccc(Cl)cc2)cs1,53.0*,/,3.7,52.0*,-11.1,-15.9%,i,
CC(C)C[C@@H]1CN=C(N)N1C[C@@H]1CCCN1C[C@@H](C(C)C)N1C[C@@H](Cc2ccccc2)N(CCc2ccc(Cl)c(Cl)c2)C1=N,10.4,/,0.8,50.8*,9.6,/,i,
CC(C)NC1CCC(Nc2ccnc3cc(Cl)ccc23)CC1 (stereo not given),?,81.2*,0.2,-20.2,-13.6,-19.3%,/,AlphaScreen art=-2.7%
CS(=O)(=O)N1[C@H](C#N)[C@H](c2ccccc2-c2ccccc2)[C@@H]1CO,/,/,/,-10.6,/,/,/,
COc1ccc(-c2cc(NC=O)c3ncc(-c4cccc(C(=O)NCCN(C)C)c4)n3c2)cn1,94.6*,6.6,-6.1,81.0*,-66.4,-10.8%,i,
CO[C@H]1CN(C)C(=O)c2cc(NS(C)(=O)=O)ccc2OC[C@@H](C)N(C(=O)c2ccc3c(c2)OCO3)C[C@@H]1C,9.5,/,/,-6.8,-4.3,/,/,
Nc1cc2ccncc2c2ccccc12,69.7*,18.8,-2.4,59.8*,1.4,-13.8%,i,
CC1=NOC(=O)/C1=C/c1ccc(-c2ccc(Cl)cc2)o1,-11.0,11.9,12.4,/,/,/,/,
CCOC(=O)c1cnc2c(Cl)cccc2c1NCCCN1CCOCC1,?,-1.5,-2.7,15.6,-4.8,-21.6%,/,
CN(C)CCCNc1nc2cc(-c3cccc(Cl)c3)sc2c(=O)n1C,50.4*,3.1,-1.4,88.9*,-67.9,-7.2%,i,
CCCC(c1nnnn1Cc1ccc(OC)cc1)N1CCN(c2ccccc2)CC1 (stereo not given),?,1.4,3.5,/,/,-10.3%,/,
